# Not all results are given here. How many sequences the whole screen found active is unknown. A number with no mark means an inactive call.
# B1: il10ra_site1_normal_mot_39ab2cb694c8b9c1dc7e65c0d672c93e_0001_000000036_0001_53_65_H_._HHH_b2_05692_af2_0001_0000600025_0000002_0 (protein)
# chain: SSSSDEEEEELRELVEEVERLIERNDREEALRVAAEALRLAFRARNPEVLQLLWELAKLLSSSSS
# B2: il10ra_site1_sap_13_mot_8756ee2cf497b5429c717dfc0c0bcfd6_0001_000000186_0001_1_13_H_._HHH_b2_05518_af2_0001_0000600027_0000001_0_0001 (protein)
# chain: SSSSDLEELARAAVRLIEQAIEWGDEERAKFALLALEMAAEETNDPELRELLEELEKLLRGSSSS
# B3: il10ra_site1_sap_25_mot_HHH_b1_08133_000000195_0001_1_19_H_._HHH_b1_03607_0001_0000200023_0000001_0_0001_af2pred_0001 (protein)
# chain: SSSSSEEVEELEEEARELIKRNDPEEVLKIIRRLARLAFRLNDPEISKIAIELAELLKKLDSSSS
# B4: il10ra_site1_normal_mot_HHH_b2_02337_000000026_0001_38_52_H_._HHH_b2_04211_af2_0001_0000300011_0000002_0 (protein)
# chain: SSSSDEEREEIEELIKEFEELLERGDREEAVRVVTEALQFALKLGDQELLKRIWELVKSLSSSSS
# B5: il10ra_site1_sap_17_mot_HHH_b1_06914_000000280_0001_1_18_H_._HHH_b2_08155_0001_0000100009_0000001_0_0001 (protein)
# chain: SSSSDEANERVWELLREALHIDDPEEAREVVEEAAEIAEERNNRVLLHNIRFLLRQLEKGSSSSS
# B6: il10ra_site1_sap_23_mot_HHH_b1_08616_000000009_0001_1_19_H_._HHH_b2_04715_af2_0001_0000100004_0000001_0_0001 (protein)
# chain: SSSSSDQEEQLIRALLWFAEWTSNPTARRLMLEQAERHARELGNEELREEVERVEKELEESSSSS
# B7: il10ra_site1_normal_mot_HHH_b1_05056_000000217_0001_1_20_H_._HHH_b2_03866_0001_0000200011_0000001_0 (protein)
# chain: SSSSSSEEREEVEELLEEAEHVDDLRELARILAEAVRFAYEGKDEEALQLVWEVVRRLFSSSSSS
# B8: il10ra_site1_sap_16_mot_HHH_b2_00943_af2_000000149_0001_1_17_H_._HHH_b1_06222_0001_0000300032_0000001_0_0001_af2pred_dldesign_0_af2pred (protein)
# chain: SSSSSPENEELVRLIREVAELLYDGKPEEAREKLKEAEELTEKLGDEIFKRNIELLRKELESSSS
# B9: il10ra_site1_sap_16_mot_HHH_b1_06789_af2_000000041_0001_1_20_H_._HHH_b1_04240_af2_0001_0000500015_0000001_0_0001 (protein)
# chain: SSSSSDEEYEEEVERLLEEAEKIPDPREAAEVLLKALRVALRGNDPELLHLVWEVLEEISSSSSS
# B10: il10ra_site1_normal_mot_HHH_b1_06057_000000129_0001_22_38_H_._HHH_b2_05766_0001_0000200026_0000001_0 (protein)
# chain: SSSSDRTARWSVEFALRVAEELAKRDPERARELLEHLAELLKEARDEELLEEVERLLEEIGSSSS
# B11: il10ra_site1_normal_mot_HHH_b2_08287_af2_000000247_0001_1_16_H_._HHH_b2_07820_0001_0000300057_0000001_0_af2pred_0001 (protein)
# chain: SSSSDEEEEEVKELLEEAKRIDDPRERTRVLVEAYALAFELNNPELEELVKEVAIELLERSSSSS
# B12: il10ra_site1_sap_19_mot_HHH_b1_04514_000000156_0001_1_18_H_._HHH_b1_01679_0001_0000100001_0000001_0_0001_af2pred_0001 (protein)
# chain: SSSSSSEAEKEVAKILIEVLRLNDEEAAERISHLLIRLIVEGDERLIEEIRELFEEVEENSSSSS
# B13: il10ra_site1_normal_mot_HHH_b1_05672_af2_000000246_0001_1_19_H_._ems_3hC_444_af2_0001_0000400050_0000001_0 (protein)
# chain: SSDLREEFSRVLIRAVRAAARHDEEKAEELVRRAEEIAEELGDEELERYVEIVKNFVESATRSSS
# B14: il10ra_site1_sap_24_mot_HHH_b2_00622_af2_000000153_0001_40_57_H_._1ad9cd31332199d645683f25bccb3f2f_0001_af2_0001_0000400010_0000001_0_0001 (protein)
# chain: SSSSSDEEAEEQVEELLEEAKRIEDREEVLRLLIEANRIAFRAGNDELQREIWRVAQELSSSSSS
# B15: il10ra_site1_sap_19_mot_HHH_b1_01585_000000217_0001_1_18_H_._HHH_b1_05870_af2_0001_0000200018_0000002_0_0001 (protein)
# chain: SSSSSRAEKVREILEEVVELQRQGDKEEAERLLEELLEELEELGDVNSLVNVEYLLRAVRKSSSS
# B16: il10ra_site1_normal_mot_HHH_b1_01827_000000263_0001_1_19_H_._HHH_b2_07433_0001_0000500029_0000001_0_af2pred_0001 (protein)
# chain: SSSSSTEEVERVIKLIRRALEIEDEEERRRLLEEAVELAEEGGNLVLLISARFALEDVEQSSSSS
# B17: il10ra_site1_sap_10_mot_HHH_b1_05704_af2_000000048_0001_1_18_H_._HHH_b2_04382_0001_0000100002_0000001_0_0001_af2pred_0001 (protein)
# chain: SSSSSEEEERVELALRFVKFLLKAGDPEAARFFVEWALEKAKELGNEELEEEAEELLREARSSSS
# B18: il10ra_site1_sap_18_mot_HHH_b2_04327_000000030_0001_41_55_H_._HHH_b2_03484_af2_0001_0000400008_0000001_0_0001_af2pred_0001 (protein)
# chain: SSSSSSSEEEELMQLAAEISRHASPEEIRRLFELLVRLYHEGDPELKEELRELIEEIKSSSSSSS
# Biological target: il10ra, Q13651
# Sequence (Q13651 whole entry): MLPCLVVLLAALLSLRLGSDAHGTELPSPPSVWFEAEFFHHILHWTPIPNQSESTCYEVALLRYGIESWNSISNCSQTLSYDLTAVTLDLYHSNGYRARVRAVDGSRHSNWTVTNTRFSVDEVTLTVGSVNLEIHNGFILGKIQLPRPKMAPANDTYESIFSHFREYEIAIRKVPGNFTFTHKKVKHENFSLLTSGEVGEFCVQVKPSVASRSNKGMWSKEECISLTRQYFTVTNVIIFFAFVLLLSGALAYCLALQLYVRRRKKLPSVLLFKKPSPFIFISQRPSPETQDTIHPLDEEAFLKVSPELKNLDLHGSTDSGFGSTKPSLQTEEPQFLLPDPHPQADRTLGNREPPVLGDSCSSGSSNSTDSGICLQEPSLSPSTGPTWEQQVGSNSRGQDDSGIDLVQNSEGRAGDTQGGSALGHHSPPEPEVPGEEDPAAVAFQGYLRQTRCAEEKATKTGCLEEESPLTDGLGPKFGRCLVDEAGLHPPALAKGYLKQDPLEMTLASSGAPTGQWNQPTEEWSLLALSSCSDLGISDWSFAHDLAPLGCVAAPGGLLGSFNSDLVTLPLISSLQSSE
# Assay: yeast display titration
row,Binder,apparent Kd
1,B1,no binding seen
2,B2,no binding seen
3,B3,> 233 nM
4,B4,no binding seen
5,B5,no binding seen
6,B6,no binding seen
7,B7,no binding seen
8,B8,no binding seen
9,B9,no binding seen
10,B10,no binding seen
11,B11,no binding seen
12,B12,no binding seen
13,B13,no binding seen
14,B14,no binding seen
15,B15,no binding seen
16,B16,no binding seen
17,B17,no binding seen
18,B18,no binding seen
